The values that follow come from PubChem BioAssay AID488815 (Broad Institute, 2010).

Entries with a potency or affinity are not part of this list. Results filed as inconclusive are left out. The source made the active and inactive calls. The rule behind the calls is not given here.

This test concerns the target CAAX prenyl protease 1 (Saccharomyces cerevisiae (strain ATCC 204508 / S288c)) (UniProt P47154). As to the kind of experiment: Ste24 protease inhibitors, dose response, biochemical, S. cerevisiae, plate reader, cherry-pick (AID 488815).

Sequence of CAAX prenyl protease 1 (Saccharomyces cerevisiae (strain ATCC 204508 / S288c)) (P47154 whole entry, looked up): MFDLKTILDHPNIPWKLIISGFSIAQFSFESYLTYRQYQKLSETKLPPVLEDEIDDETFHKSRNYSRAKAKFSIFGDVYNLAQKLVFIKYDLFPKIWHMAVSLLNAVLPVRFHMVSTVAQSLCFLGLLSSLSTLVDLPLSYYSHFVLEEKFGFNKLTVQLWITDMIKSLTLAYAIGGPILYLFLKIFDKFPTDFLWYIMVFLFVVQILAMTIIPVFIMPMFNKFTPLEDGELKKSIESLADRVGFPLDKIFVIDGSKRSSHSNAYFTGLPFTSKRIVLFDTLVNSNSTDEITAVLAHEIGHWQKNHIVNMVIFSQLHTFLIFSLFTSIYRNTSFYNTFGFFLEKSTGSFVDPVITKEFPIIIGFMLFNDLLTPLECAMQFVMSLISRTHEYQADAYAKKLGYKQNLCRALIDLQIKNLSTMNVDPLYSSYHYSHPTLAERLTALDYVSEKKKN

As to `O=C1CN(C(=O)NCC(=O)N2CCCC2)c2ccccc2N1`, the compound was classed as inactive.

Consider `Cc1cc(N)c2cc(NC(=O)/C=C/c3ccccc3Cl)ccc2n1`, for which the call was inactive. Under `O=C(c1cnc(Cl)c(Cl)c1)N1CCC(Cc2ccccc2)CC1` stands “inactive”. For `CCOC(=O)c1c(NC(=O)COc2ccccc2F)sc2c1CC(C)(C)NC2(C)C` the value was “inactive”; for `CC(=O)N1c2ccc([N+](=O)[O-])cc2NC(=O)CC1C` (stereo not given), “inactive”; for `CCCC(=O)N1CCN(c2ccc(NC(=O)c3cc4ccccc4o3)cc2Cl)CC1`, “inactive”. Under `CCCCOc1ccc(Cc2c(COCC)[nH]c(=S)[nH]c2=O)cc1` stands “inactive”; under `CSc1ccc(C(=O)C2CCCN(C(=O)c3cccnc3SC)C2)cc1` (stereo not given), “inactive”. In the case of `COc1ccc(S(=O)(=O)NCC2CCCO2)cc1NC(=O)c1ccccc1F` (stereo not given), the result was inactive. For the compound `COC(C/C=C/[C@H](O)[C@H](C)OCc1ccccc1)OC`, the call was inactive. For `O=C(COc1ccccc1)Nc1cccc(-c2nc3cc4ccccc4cc3[nH]2)c1` the value was “inactive”. Under `CN1c2ccc(C=O)c3c(C=O)ccc(c23)N(C)C1(C)C` stands “inactive”; under `NC(=NCCCCCCN=C(N)/N=C(\N)Nc1ccc(Cl)cc1)/N=C(\N)Nc1ccc(Cl)cc1`, “inactive”; under `CC(Cc1cccs1)NC(=O)Nc1ccc([N+](=O)[O-])cc1` (stereo not given), “inactive”. `CN(C(=O)COC(=O)c1cc([N+](=O)[O-])ccc1Sc1ccccc1)C1CCS(=O)(=O)C1` (stereo not given): the outcome was inactive. For `CCOc1ccc(OCC)c(NC(=O)c2nnn(CC(=O)Nc3cc(C)cc(C)c3)c2N)c1` the value was “inactive”; for `Cn1c(CN2CCOCC2)c(C#N)c2ccccc21`, “inactive”; for `c1ccc(CNc2nc(N3CCN(Cc4ccccc4)CC3)nc3ccccc23)cc1`, “inactive”. Take `Cc1cccc(N2CCc3c2nc2ccc(Br)cc2c3N)c1`: the outcome was inactive. For `Nc1nnnn1/N=C/c1ccccc1OCc1ccc(Cl)cc1Cl` the value was “inactive”; for `CCOC(=O)c1c(NC(=O)c2cccc(N3C(=O)CCC3=O)c2)sc(C)c1C`, “inactive”. Under `C#CCNC(=O)C1=C[C@@H](C2CCCCC2)C[C@@H](OCc2ccc(CO)cc2)O1` stands “inactive”. In the case of `Cc1ccccc1NS(=O)(=O)c1ccc(C(=O)NCC(c2ccccc2)N(C)C)cc1` (stereo not given), the compound was classed as inactive. For `COc1ccc2[nH]c(C(=O)NCCCn3ccnc3)cc2c1` the value was “inactive”; for `Cc1nc(-c2ccc(Cl)cc2)sc1C1(C)CC(c2ccccc2Br)=NO1` (stereo not given), “inactive”. For the compound `O=S(=O)(c1ccccc1)c1nc(-c2ccco2)oc1N1CCCCC1`, the call was inactive. As for `CC(=O)N[C@@H](C)c1nc2ccccc2n1CCCN1CCN(c2nc(-c3ccc(C)cc3)cs2)CC1`, the call was inactive. Under `NS(=O)(=O)c1ccc(NC(=O)/C=C/c2cn(-c3ccccc3)nc2-c2cccc(Cl)c2)cc1` stands “inactive”. For the compound `O=C(CCNS(=O)(=O)c1ccc2[nH]c(=O)oc2c1)NCc1ccccc1`, the outcome was inactive. For `COc1cccc(C2CC(c3ccc(Br)cc3)=NN2C(=O)c2ccncc2)c1OC` (stereo not given) the value was “inactive”. Under `Cc1ccccc1OC(C)C(=O)N1CCC(Cc2ccccc2)CC1` (stereo not given) stands “inactive”; under `COc1ccc(/C=N/NC(=O)c2ccc(Cl)cc2)cc1COC(C)=O`, “inactive”; under `Clc1ccc(CN2CCc3c([nH]c4ccccc34)C2)cc1Cl`, “inactive”. For `CCCCOC(=O)Nc1nc(C)c(C(=O)OCC)s1` the value was “inactive”; for `O=C(c1cnc2n(c1=O)CCS2)N1CCN(C(c2ccccc2)c2ccc(Cl)cc2)CC1` (stereo not given), “inactive”. As for `COc1ccc(-n2nc(C(=O)NCC(=O)N3CCC(C)CC3)c3ccccc3c2=O)cc1`, the outcome was inactive. Under `O=C(Nc1ccc(S(=O)(=O)Nc2ccccc2)cc1)C1COc2ccccc2O1` (stereo not given) stands “inactive”; under `CN(C)CCN(C(=O)c1ccc2ccccc2c1)c1nc2ccc(F)cc2s1`, “inactive”; under `CN(C)S(=O)(=O)c1ccc(NC(=O)/C=C/c2ccccc2Cl)cc1`, “inactive”. For `CN1CCN(C(=S)NC(=O)c2ccccc2Cl)CC1` the value was “inactive”; for `O=C(C1CCC(=O)N(C2CC2)C1)N1CCN(c2ccccc2Cl)CC1` (stereo not given), “inactive”. Under `O=C(Nc1ncccn1)c1ccc([N+](=O)[O-])cc1` stands “inactive”; under `c1cnn(Cc2cnc(N3CCOCC3)s2)c1`, “inactive”; under `CCSCCOC(=O)C1=C(C)NC(=O)NC1c1ccccc1` (stereo not given), “inactive”. `Cc1cccc(NC(=O)c2cc(S(=O)(=O)N3CCCCC3)c[nH]2)c1C`: the result was inactive. Under `Cc1cc(NC(=O)c2oc3ccccc3c2C)ccc1-n1cnnn1` stands “inactive”; under `O=C(CN1CCC(NC(=O)c2ccc(Br)cc2)CC1)NCc1cccs1`, “inactive”; under `Cc1cc2cc(C(=O)N3CCc4c([nH]c5ccccc45)C3c3ccccn3)ccc2o1` (stereo not given), “inactive”. For `Cc1cccc(-c2nnc(SCc3ccc(C#N)cc3)n2Cc2ccco2)c1` the value was “inactive”; for `Cc1nc2c(C)cccn2c(=O)c1NC(=O)COc1ccccc1`, “inactive”; for `Cc1ccc(C(=O)c2c3ccccc3[n+]([O-])n2CCO)cc1`, “inactive”. Under `Cc1cccc(N2C(=O)c3cccc4c(N5CCCCC5)c([N+](=O)[O-])cc(c34)C2=O)c1C` stands “inactive”; under `COc1ccc(C)cc1NC(=O)CCC(=O)Nc1ccc2nc(N3CCN(C)CC3)cc(C)c2c1`, “inactive”. With `CCC1CCCCN1C(=O)NC(=O)c1ccccc1` (stereo not given), the outcome was inactive.

Take `CC1(c2ccc(OCC#N)cc2)C=C(c2ccc(OCC#N)cc2)n2nc(C(F)(F)F)nc2N1` (stereo not given): the result was inactive. For `CC(C)C(=O)Nc1cccc(NC(=S)NC(=O)C(c2ccccc2)c2ccccc2)c1` the value was “inactive”; for `COC(C[C@H](O)C[C@H](O)[C@@H](C)OCc1ccccc1)OC`, “inactive”; for `COc1ccc(Br)cc1C(=O)Nc1cc(C)cc(C)c1`, “inactive”. For `CCn1c(C)nc2c(=O)oc3ccccc3c21` the value was “inactive”; for `CCN(Cc1ccccc1)S(=O)(=O)c1ccc(C(=O)N(CCCN(C)C)c2nc3c(C)c(C)ccc3s2)cc1`, “inactive”; for `C=C(C)CSc1nc2sc3c(c2c(=O)n1-c1ccc(OC)cc1)CCN(C)C3`, “inactive”.

Consider `COc1cc(-c2nc3ccccn3c2/N=C/c2cc(OC)c(OC)c(OC)c2)ccc1O`, for which the call was inactive. For `NC(=O)c1nsc(C(=O)N(c2ccccc2F)C(C(=O)NCc2ccccc2)c2ccc(O)cc2)c1N` (stereo not given) the value was “inactive”.

On to `Cc1nc(N2CCOCC2)c2cc(-c3ccccc3)sc2n1`, for which the compound was classed as inactive. For `CC(/C=N\NC(=O)CN1CCN(S(=O)(=O)c2ccc(C)cc2)CC1)=C\c1ccccc1`, the compound was classed as inactive. Under `COc1ccc(OCC(=O)NS(=O)(=O)c2ccc(Cl)cc2)cc1` stands “inactive”; under `CCn1nc(C)cc1C(=O)NC1CC(C)(C)Cc2c1cnn2-c1cccc(F)c1` (stereo not given), “inactive”; under `COC(C/C=C/[C@H](O)[C@@H](C)OCc1ccccc1)OC`, “inactive”. On to `CC(C)CC(=O)NC(=S)Nc1ccc(S(=O)(=O)Nc2nccs2)cc1`, for which the result was inactive.

`CC(C)C[C@H](NC(=O)c1nc[nH]c1C(=O)N1CCNCC1)C(=O)OCc1ccccc1`: the outcome was inactive.

Consider `Cc1cc(-c2ccccc2)n2nc(C)c(C#N)c2n1`, for which the compound was called inactive.

For `Cc1ccc(C2(COC(=O)C(C)C)CO2)c(OC(=O)C(C)C)c1` (stereo not given), the compound was classed as inactive. For `CC1=NN(c2ccccc2)C(=O)/C1=C\c1ccc(Br)s1` the value was “inactive”; for `O=C(C(Cc1ccccc1)N1C(=O)c2ccccc2C1=O)N1c2ccccc2CCc2ccccc21` (stereo not given), “inactive”; for `CC(=O)c1c(O)cc(O)c(C(C)=O)c1O`, “inactive”.

As for `Cc1ccc(NS(=O)(=O)c2ccc(NC(=O)N3CCCCC3)cc2)cc1`, the result was inactive.

Regarding `O=C(Nc1ccc(N2CCOCC2)c(Cl)c1)c1cc2ccccc2o1`, the call was inactive. Under `COc1ccc(C(C(=O)NC2CCCCC2)N(C(=O)c2snc(C(N)=O)c2N)c2ccc(OC)cc2OC)cc1` (stereo not given) stands “inactive”. For `C/C(CC(=O)NCc1ccco1)=N\NC(=O)c1ccc([N+](=O)[O-])cc1Cl` the value was “inactive”; for `CC(C)(C)OC(=O)N1CCC(c2cc(=O)n3[nH]cc(C(=O)Nc4ccc(F)c(Cl)c4)c3n2)CC1`, “inactive”.
